This assay concerns Trypanosoma brucei. Put plainly: Trypanosoma brucei 72 hour study. More on the design: scale not given: in the data most compounds retested in dose-response had high values. It is filed as functional, organism-based.

Hit rate of the full screen: of about 66,000 compounds, about 960 (1.5%) showed an effect of 50% or more. The sample holds strong results, similar compounds and a random draw of the others, so the mix is not that of the screen.

Take `COc1ccccc1CC1CCCN(CC(N)=O)C1` (stereo not given): where the note is “30 µM, 30.03 µM”, the “Percent Effect” value was -11.23%. Same read-out and setting: the figure for `CC(O)CN(C)c1cc(C(F)(F)F)nc(-c2cccnc2)n1` (stereo not given) is 14.71%; for `Cc1ccccc1OCC1CCCN(C(=O)CN(C)C2CCNCC2)C1` (stereo not given) it is 59.87%. For the molecule `Cn1ccc(CN2CCC3(CCCN3CC3CC3)CC2)n1.O=C(O)C(F)(F)F.O=C(O)C(F)(F)F`, where the note is “30.3 µM, […]”, the “Percent Effect” value is -89.65%.

Consider `CNc1cc(C)nc(N2C[C@H](NC(=O)C3CCOCC3)[C@@H](C3CC3)C2)n1`, for which, where the note is “30 µM, 30.03 µM”, the “Percent Effect” value was -23.63%.

Turning to `Br.Cc1c(NC(=O)CN2CCN(C3CCCC3)C(=O)C2)cnn1C`, the “Percent Effect” value (30.3 µM, […]) was -20.91%. Same read-out and setting: the figure for `Cc1n[nH]cc1CNC1(Cc2ccc(Br)cc2)CCCCC1` is 80.83%; for `Cc1ccc(-n2cc(CN3CCOCC(CN(C)C)C3)cn2)cc1C` (stereo not given) it is 98.04%; for `Cn1cccc1C(=O)N1C[C@H]2CN(Cc3cccc(F)c3)C[C@H]2C1.O=C(O)C(F)(F)F` it is -14.05%. For the molecule `O=C(O)C(F)(F)F.O=C(c1ncccn1)N1C[C@H]2CCC[C@@]2(COCc2ccncc2)C1`, the “Percent Effect” value (30 µM, 30.03 µM) was 14.62%. Still for that read-out and setting: the figure for `Cc1nn(C)c2ncnc(N3CCC(O)(CN4CCCC4)CC3)c12` is 57.4%. As to `O=C1CC(N(C(=O)Cc2csc(-c3ccccc3)n2)C2CC2)C(=O)N1` (stereo not given), the “Percent Effect” value (30 µM, 30.03 µM) is 106%.

Consider `O=C(C1=CCCC1)N1CCO[C@H]2[C@@H](Oc3ccccn3)CC[C@@H]21.O=C(O)C(F)(F)F`, for which, under “30 µM, 30.03 µM”, the “Percent Effect” value is 21.55%.

For `CCO[C@H]1CO[C@@]2(CCCN(S(=O)(=O)c3cccnc3)C2)C1.O=C(O)C(F)(F)F`, where the note is “30 µM, 30.03 µM”, the “Percent Effect” value is 23.98%. In the case of `O=C(NCC1CCOC1)N1CCN(Cc2ccc3c(c2)OCO3)CC1` (stereo not given), for the setting “30.3 µM, […]”, the “Percent Effect” value was 1.586%.

Regarding `CCNC(=O)NC[C@H]1COCc2nc3cc(C)ccc3n21`, where the note is “30.3 µM, […]”, the “Percent Effect” value turned out to be 32.27%.

Regarding `Cc1noc([C@]23COC[C@H]2CN(C(=O)CN(C)C)C3)n1.O=C(O)C(F)(F)F`, the “Percent Effect” value (30.3 µM, […]) was 106.1%. As to `Cc1ccc(N2Cc3nc(=O)n(C(C)C)n3C2=O)cc1`, the “Percent Effect” value (30 µM, 30.03 µM) is -28.54%. Take `COc1ccc(CC(=O)N2Cc3nccn3CC(CN(C)C)C2)cc1.O=C(O)C(F)(F)F` (stereo not given): the “Percent Effect” value (30 µM, 30.03 µM) was -47.37%. Take `Cc1nc(CCNC(=O)C(N)c2c(C)n[nH]c2C)sc1C` (stereo not given): under “30.3 µM, […]”, the “Percent Effect” value was -1.575%. For the molecule `O=C(NCc1cnn(-c2ccc(F)cc2F)c1)C1CCCO1` (stereo not given), the “Percent Effect” value (30 µM, 30.03 µM) is recorded as 6.462%.

For the molecule `Cc1noc([C@@H]2CC[C@@H]3[C@@H](CCN3c3nnc(C)s3)O2)n1.O=C(O)C(F)(F)F`, under “30.3 µM, […]”, the “Percent Effect” value is on record as -92.4%. On to `CCCN(C(=O)c1cccnc1)c1nc2c(s1)CCc1c-2cnn1C`, for which the “Percent Effect” value (30.3 µM, […]) is 48.91%. As for `C/C=C(\C)CN(CCN1CCOCC1)Cc1ccco1`, where the note is “30.3 µM, […]”, the “Percent Effect” value was -0.5994%. For the molecule `CCS(=O)(=O)N1Cc2ccccc2CC1C(=O)OCc1c(C)noc1C` (stereo not given), the “Percent Effect” value (30 µM, 30.03 µM) amounted to -54.09%. Take `O=C(COC[C@@]12CCC[C@@H]1CN(C1CCC1)C2)N1CCCC1.O=C(O)C(F)(F)F`: for the setting “30.3 µM, […]”, the “Percent Effect” value was -61.71%. As for `Cc1cc(=O)[nH]c(-n2nc(C3CC3)cc2N)n1`, for the setting “30 µM, 30.03 µM”, the “Percent Effect” value is recorded as -21.61%. Take `O=C1NCC2(CCCN(CCc3ccccc3)C2)Oc2ccccc21` (stereo not given): for the setting “30.3 µM, […]”, the “Percent Effect” value is on record as -38.35%. For `Cc1ccc(CN2CCc3nnc(CN4CCCC4=O)n3CC2)o1.O=C(O)C(F)(F)F`, the “Percent Effect” value (30.3 µM, […]) is recorded as 11.51%. On the same count and under the same terms, the figure for `CCOCC(=O)N1C[C@@H]2CCN(c3cnccn3)C[C@@H]2C1.O=C(O)C(F)(F)F` is -17.39%; for `Cc1cc(C)nc(N2CCc3ccc(OC(F)F)cc3C2)n1` it is 70.84%; for `CCCN(Cc1cccnc1)C1CC(C)(C)NC(C)(C)C1.O=C(O)CC(O)(CC(=O)O)C(=O)O` it is 3.437%. `O=C(Cc1cccc(F)c1)N1C[C@H]2CN(Cc3ccccn3)C[C@H]2C1.O=C(O)C(F)(F)F`: the “Percent Effect” value (30.3 µM, […]) was -6.988%. On the same count and under the same terms, with `Cl.Fc1ccc(-c2cnc(C3CCCN3)cn2)cc1` (stereo not given) the figure was 19.97%. As for `O=c1c(CN2CC3CCCN3C[C@@H]2CCO)coc2ccc(Cl)cc12` (stereo not given in full), the “Percent Effect” value (30.3 µM, […]) was -20.01%. For the molecule `O=C(O)C(F)(F)F.O=C(O)C(F)(F)F.O=C(c1ccsc1)N1C[C@@H]2OCCN(CCN3CCCC3)[C@@H]2C1`, the “Percent Effect” value (30.3 µM, […]) is given as -142.2%. Take `CS(=O)(=O)NCc1cnc2n1CCN(Cc1cccnc1)CC2.O=C(O)C(F)(F)F.O=C(O)C(F)(F)F`: under “30 µM, 30.03 µM”, the “Percent Effect” value turned out to be -10.23%.

As to `CC1(C)CC(N(Cc2ccccc2)Cc2c[nH]cn2)CC(C)(C)N1.O=C(O)CC(O)(CC(=O)O)C(=O)O`, under “30.3 µM, […]”, the “Percent Effect” value was 9.903%. As for `CS(=O)(=O)N1CCO[C@@H]2CN(C(=O)N3CCOCC3)CC[C@@H]2C1`, the “Percent Effect” value (30.3 µM, […]) is listed as -93.06%. On the same count and under the same terms, with `O=C(O)C(F)(F)F.c1cncc(N2CCC3(CCCN(c4ccncc4)C3)CC2)c1` the figure was -3.759%. On to `COc1ccccc1CC1CCCN(CCC(N)=O)C1` (stereo not given), for which, where the note is “30.3 µM, […]”, the “Percent Effect” value is listed as 100.1%. The same measure, in the same setting: with `O=C(c1ccc(=O)[nH]c1)N1CCC(Oc2cccc(C(F)(F)F)c2)CC1` the figure was 9.238%; with `O=C(O)C(F)(F)F.O=S(=O)(c1cccs1)N1CCCC2(COCCN(c3cccnc3)C2)C1` (stereo not given), 53.4%; with `CO[C@@H]1CCN(c2nnc(C)s2)C[C@@H]1Cc1cccc(C)c1.O=C(O)C(F)(F)F`, -8.568%. On the same count and under the same terms, the figure for `CC1N(c2cnn(C)c2)C(=O)COC12CCN(c1ncccn1)CC2.O=C(O)C(F)(F)F` (stereo not given) is -2.456%. With `CNC(=O)C1CCN(Cc2nc(-c3ccc(SC)cc3)oc2C)C1` (stereo not given), for the setting “30 µM, 30.03 µM”, the “Percent Effect” value is listed as 5.239%. Consider `Cn1cnnc1C1CCN(C(=O)c2cc(-c3ccccc3)on2)CC1`, for which the “Percent Effect” value (30 µM, 30.03 µM) was -50.55%.

On to `Cc1ccnc(NC(=O)C2CCN(CCCc3cn[nH]c3)CC2)c1`, for which, for the setting “30 µM, 30.03 µM”, the “Percent Effect” value was determined as -19.03%.

For `CC1=Nc2c(c(=O)[nH]n2C2CCCC2)C(c2ccc(O)cc2)S1` (stereo not given), the “Percent Effect” value (30 µM, 30.03 µM) is given as -3.6%. `Cc1nn(C)c(C)c1CC(=O)N1CCCN(c2cccnn2)CC1`: the “Percent Effect” value (30.3 µM, […]) is recorded as -5.706%. `Cc1nc(CN2CCO[C@@H]3CN(Cc4nccs4)C[C@@H]3C2)cs1.O=C(O)C(F)(F)F.O=C(O)C(F)(F)F`: the “Percent Effect” value (30 µM, 30.03 µM) is recorded as 45.29%. As to `Cc1cc(S(=O)(=O)NC(C)(C)CN)c(F)cc1F.Cl`, the “Percent Effect” value (30 µM, 30.03 µM) is -23.52%. As to `Cc1cn2cc(-c3nc4c([nH]3)CCCNC4=O)nc2s1`, under “30 µM, 30.03 µM”, the “Percent Effect” value was 81.5%. As for `CCc1cc(N2C[C@H](C3CC3)[C@@H](N)C2)nc(N2CCOCC2)n1`, the “Percent Effect” value (30 µM, 30.03 µM) was -22.85%.

On to `COc1cccc(C2CCCN2Cc2nnnn2C2CC2)c1` (stereo not given), for which the “Percent Effect” value (30 µM, 30.03 µM) is recorded as 7.439%. On the same count and under the same terms, the figure for `Cc1occc1C(=O)NCC(=O)N(C)CCCOc1ccc(F)cc1` is 95.62%. Turning to `O=C1CN(C(=O)[C@H]2CC[C@]3(CC2)CNC(=O)c2ccccc2O3)CCN1`, the “Percent Effect” value (30.3 µM, […]) was -6.646%. Still for that read-out and setting: the figure for `O=C(CC1CCCC1)N1CCn2cc(Cn3cccn3)nc2C1.O=C(O)C(F)(F)F` is -840.1%; for `CCn1nc(C)c(-c2cncn2CCN(C)C2CCCC2)c1C.Cl` it is -4.685%; for `CC(=O)NCC(=O)N1CCCC(C(=O)c2ccc(C(C)(C)C)cc2)C1` (stereo not given) it is -72.68%.

(Values after ChEMBL document CHEMBL3988442, “University of Dundee, Small-Polar-MMV Screening Library” (2021).)
